# Screens deposited in PubChem BioAssay by National Center for Advancing Translational Sciences (NCATS).
# SNCA expr inh = SNCA gene expression inhibition | AID 1671194 | Potency, µM (titrated, usually from 57.2 µM), hits mostly inhibitors | 140,000 compounds, 0.17% hits | HEK-293 SNCA-luciferase knock-in, luminescence, 24 h; note: nearly all actives have a fitted effect of over 45% in size
# IP6K1 inhibitor = inhibitors of human IP6K1; IP6K1 kinase, ADP-Glo luminescence, 2 h; hits give low values; 140,000 compounds, 0.81% hits; Q92551; AID 1645851; activity change, % (series mostly up to about 58 µM); in the data active = activity change below about -25%
#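 ADP-Glo luminescence measures ADP made by human IP6K1 during a 2 h RT reaction with ATP/IP6 (mix at 1.3 mM/130 uM); top library doses 57.5 and 19.1 uM final.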
# HEK293 viab = cell viability loss counter-screen. 150,000 compounds, 0.12% hits. Potency, µM (series often up to 57.1 µM), most hits filed as cytotoxic. HEK-293-SNCA-luc viability, GF-AFC fluorescence, 24 h; note: nearly all actives have a fitted effect of over 30% in size
#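 HEK-293-SNCA-luc cells (1500/well) plated 24 h, then exposed 24 h to a dilution series; GF-AFC added 30 min at 37C, fluorescence 405/540 nm; normalised to medium-only and DMSO wells, Hill fit.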
# KDM5B inh = inhibitors of human KDM5B histone demethylase | KDM5B demethylase, FDH-coupled NADH fluorescence (FDH is formaldehyde dehydrogenase) | Potency, µM (doses to about 57.7 µM), actives largely listed as inhibitors | 220,000 compounds, 2.6% hits; note: nearly all actives have a fitted effect of over 70% in size
#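 Compound dilutions met 200 nM (final) KDM5BΔAP for 10 min at room temperature before substrate addition. The substrate mix held 12.5 µM H3K4me3 with cofactors 25 µM α-ketoglutarate and 50 µM Fe²⁺. NADH signal gain over 30 min defined activity.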
# Numbers stand for hits; 0 = inactive; ? = inconclusive; - = not tested or not shown; ! = not active in a repeat; [ ] = another dose, or the depositor's remark. Compounds with a hit are over-represented: about 2.8% of the library has one in this group of screens. Unless noted, calls come from the whole dose curve; as a rule, active = well fitted curve in the direction sought with a large enough effect; inconclusive = small, poorly fitted or top-dose-only effect, or another doubt; inactive = no such curve, though single readings can be large; an effect the other way counts as inactive or inconclusive.
SMILES,SNCA expr inh,IP6K1 inhibitor,HEK293 viab,KDM5B inh
CC1=C[C@@H](CN2CCC[C@H]2CO)[C@H](C(C)C)C[C@H]1Cc1nnc(-c2ccc(N(C)C)cc2)o1,0,0,0,11µM
CC1(C)CC[C@]2(C(=O)O[C@@H]3O[C@H](CO)[C@@H](O)[C@H](O)[C@H]3O)CC[C@]3(C)C(=CCC4[C@@]5(C)C[C@H](O)[C@H](O[C@@H]6OC[C@@H](O)[C@H](O)[C@H]6O)[C@@](C)(CO)C5CC[C@]43C)C2C1 (some centres undefined),-,0,0[12.5 µM],-
CNC(=O)c1cc(C2CC2)nc2onc(C3CCN(C(=O)c4ccc(C(F)(F)F)cc4)C3)c12 (centres undefined),-,0,-,-
COCCN1C(=O)c2ccccc2C(C(=O)Nc2ccc(OC)cc2)C12CCCC2 (centres undefined),0,0,0,16µM
O=S(=O)(NCc1nnnn1-c1ccccc1)c1ccc(Cl)cc1,-,-,-,0
c1ccc(Nc2cnc3ccc(N4CCOCC4)nn23)cc1,0,0,0,0
COc1ccccc1C(=O)NCc1nnc2cc(-c3nc(C)no3)ccn12,0,0,0,10µM
O=C(c1cccs1)N1CCOc2ccc(N3CCCC3)cc2C1,0,0,0,-
COc1ccc(/C=C/C(=O)c2ccc(O)cc2)cc1C,-,-,-,0
COc1nccnc1NC1CCN(S(=O)(=O)c2cnc[nH]2)CC1,0,0,0,?
O=C(CC1CCCCC1)NCc1nnc2cc(-c3nc(C4CC4)no3)ccn12,0,0,0,14.1µM
S=C(Nc1cccc2ccccc12)N[C@H]1CO[C@H]2[C@@H]1OC[C@H]2OCc1ccccc1,0,0,0,35.5µM
Cc1ccc2c(C(=O)N3CCN(C(C)C)CC3)cc(NC(=O)C(C)C)cc2n1,0,0,0,25.1µM
CCC(CC)CN1CC2(CCN(C(=O)c3cn4cccnc4n3)CC2)OC1=O,0,0,0,32µM
CC(=O)Nc1ccc2oc(-c3ccc(C(C)C)cc3)cc(=O)c2c1,-,-,-,0
CN(Cc1ccccc1)C(=O)C1CCCN(Cc2cccc(-c3ccsc3)c2)C1 (centres undefined),-,0,-,-
CC(=O)N1CCN(c2nc3ncccc3o2)CC1,0,0,0,32µM
CC1=C[C@@H](CN2CCN(c3cnccn3)CC2)[C@H](C(C)C)C[C@H]1Cc1nnc(-c2ccccc2)o1,?,0,?,28µM
CSc1ccc(-c2nc(CN3CCN(C(=O)N(C)C)CC3)c(C)o2)cc1,0,0,0,?
Cc1cccc(NC(=O)Nc2nnc(N3CCCC3)s2)c1,0,0,0,0
CCOc1ccc(Cn2cnc3c2c(=O)n(C)c(=O)n3C)cc1OCC,-,-,-,0
CN(C)c1ncc2c(n1)C(C)(C(=O)NCc1cccc(Cl)c1)CCC2 (centres undefined),0,0,0,40µM
Fc1ccc(-c2nc(-c3c(F)cccc3F)[nH]c2-c2ccncc2)cc1,-,0,0,-
O=C(Nc1ccc(Oc2ccccc2)cc1)N[C@H]1CO[C@H]2[C@@H]1OC[C@H]2OC(=O)Nc1cccc2ccccc12,?,0,0,?
CC(C)(Oc1nn(CC2CC2)c2ccc(CN3CCCC3)cc12)C(=O)Nc1cccnc1,0,0,0,28.2µM
SMILES,SNCA expr inh,IP6K1 inhibitor,HEK293 viab,KDM5B inh
COc1ccc(-c2cc(C(=O)NCCc3cnc[nH]3)c3c(c2)N(C)CCO3)cc1OC,0,0,0,32µM
C=CC[C@H]1CC(C)=C[C@H](CC=C)N1Cc1ccc(CN(C)S(C)(=O)=O)o1,0,0,0,14.1µM
COCCN1C(=O)c2ccccc2C(C(=O)NCCc2ccccc2)C12CCCC2 (centres undefined),0,0,0,0
CCc1n[nH]c(CC2CCN(C(=O)Nc3ccc4c(c3)OCCO4)CC2)n1,0,0,0,22µM
COc1ccc(S(=O)(=O)c2cc3c(cc2NC(=O)c2ccccc2Cl)n(C)c(=O)n3C)cc1,-,-,-,0
O=C(c1nc(-c2cccnc2)c2cnccn12)N1CCOCC1,0,0,0,0
CN1CC2(CCN(Cc3ccccn3)CC2)CC1C(=O)N1CCOCC1 (centres undefined),0,0,0,20µM
COCCNC(=O)c1cn2ccnc(-c3ccc(C)cc3)c2n1,0,0,0,0
CC(C)c1noc(-c2cccn3c(CNC(=O)c4cccc(F)c4)nnc23)n1,0,0,0,25.1µM
COC(=O)NC1CCCN(Cc2ccc(-c3cccc(OC)c3)cc2)C1 (centres undefined),0,0,0,-
Cn1c(Cn2cccn2)nnc1C1CC(NC(=O)c2sccc2N)C1 (centres undefined),0,0,0,16µM!
NC(=O)c1cc(-c2cc(NCc3cccnc3)nc3[nH]ccc23)ccc1F,0,0,0,25.1µM
Cc1ccn2cc(-c3ccc(NC(=O)CCCc4ccccc4)cc3)nc2n1,-,-,-,0
COc1cccc(-c2nc(-c3c(C)noc3C)cc3cc(C)oc23)c1,0,0,0,35.5µM
CCC(CC)C(=O)N1CC2=CC(C)(C)COc3ccc(OC)c(c32)C1,-,0,-,-
